From PubChem BioAssay AID651593 (National Center for Advancing Translational Sciences (NCATS), 2012)
The campaign covered roughly 1,100 compounds. About 860 (78%) were called active. Not shown: some 19% with an inconclusive outcome. Calls come from the whole dose curve; as a rule, active = well fitted activation curve with a large enough effect; inconclusive = small, poorly fitted or top-dose-only effect; inactive = flat fitted curve, though single readings scatter. So high a share suggests a set chosen from earlier hits. The list shows a part of the results.

Experiment: qHTS of Nrf2 Activators: Hit Validation in Primary Assay; note: nearly all actives have a fitted effect of over 70% in size
Conditions: Nrf2/ARE reporter cell assay; Potency: activation; series mostly up to 46.1 µM
Source text: Many diseases have some form of oxidative stress injury and ties to inflammation, causing a host of problems for the patient. The antioxidant response element (ARE) plays an important role in alleviating the harmful effects of oxidative stress. The antioxidant response element (ARE) is a transcriptional regulatory element involved in the activation of genes coding for a number of antioxidant proteins and detoxifying enzymes. These enzymes work in concert to protect tissues from oxidative insults and chemical toxicities in human hepatocytes and immune cells. The protective effects of ARE activation are primarily triggered through Nrf2 (NF-E2-related factor) binding to and activating AREs. It is known that Nrf2 controls the production of over 250 antioxidant and detoxification proteins (Hu et al., 2006), thereby protecting tissues by increasing cellular antioxidant content and suppressing inflammatory signaling pathways. The transcription factor Nrf2 is a central link between oxidative chemicals, such as phenolic antioxidants and electrophilic compounds, and the activation of ARE. Nrf2 levels are constitutively low as a consequence of its interaction with Keap1, which targets its degradation (Zipper and Mulcahy, 2002). Electrophiles react with key cysteine residues in Keap1, releasing Nrf2 and allowing its translocation to the nucleus. Once within the nucleus, Nrf2 complexes with coactivators such as p300, and binds to the AREs to induce gene transcription of cytoprotective enzymes, resulting in the prevention of toxicity. Activation of Nrf2 protects tissues by increasing cellular antioxidant content and suppressing inflammatory signaling pathways. Identifying novel and potent Nrf2 activators by using the AREc32 cell line to detect ARE activation by small molecules will lead to the identification and development of probes to study protective pathways in multiple tissues. These specific probes are essential to study the ARE pathway, and eventually to determine whether this pathway does activate genes that could protect against a host of diseases, including cardiovascular diseases, obesity, diabetes, Alzheimer's, and Parkinson's disease.
This project's aim is to identify novel and potent Nrf2 activators by using the AREc32 cell line to detect ARE activation by small molecules, which will lead to the identification and development of probes to study the ARE pathway.
NIH Chemical Genomics Center [NCGC]
NIH Molecular Libraries Probe Centers Network [MLPCN]
Assay Submitter (PI): Curtis Klaassen, University of Kansas Medical Center
Quantification of ARE activation after compound treatment was measured by the Steady-Glo Luciferase (R) assay system (Promega) in AREc32_fluc stable cells. The Steady-Glo reagent acts by cell lysis and generation of a luminescent signal proportional to ARE activation, through the luciferase reporter in the AREc32 stable cell line. AREc32_fluc cells were harvested from T225 flask and resuspended in phenol red free OPTI-MEM medium with 5% FBS. Then 5 microL of 200,000 cells/mL resuspended cells were dispensed into each well of white, solid bottom, 1536-well tissue culture-treated plates using a Multidrop Combi dispenser. After overnight culture at 37 degrees C with 5% CO2, a total of 23 nL of compounds at 5 selected concentrations from the MLSMR/Sytravon or positive control (40 uM stock of CDDO-IM and 2 mM of tBHQ) in DMSO was transferred to each well of the assay plate using a pintool (Kalypsys, San Diego, CA), and the plates were further incubated at 37 degrees C with 5% CO2 for 24 hours. After that, 2 microL of Steady Glo luminescent substrate mix (Promega) was added to each well. The plate was incubated at room temperature for 30 minutes. The plates were measured on a ViewLux plate reader (PerkinElmer) with clear filter.
Potency is the fitted concentration of half-maximal effect.

Row | SMILES | Potency
1 | O=C(CN1CCN(Cc2ccccc2Cl)CC1)N/N=C/C=C/c1ccco1 | 2.59 µM (active)
2 | O=C(Nc1nnc(-c2cccs2)s1)C1CC1 | 9.2 µM (active)
3 | Cc1cc(SCC(=O)c2cccs2)nc2ccccc12 | 2.59 µM (active)
4 | O=C1C=C(C#Cc2ccccc2)C[C@@H](c2ccc(F)cc2)C1 | 11.6 µM (active)
5 | O=C(Nc1c(O)c2ccccc2[nH]c1=O)c1ccco1 | 7.31 µM (active)
6 | N#Cc1c(-c2ccco2)cc(-c2ccccn2)nc1N | 2.31 µM (active)
7 | NC(=O)c1ccsc1NC(=O)COC(=O)[C@@H]1CCCN1C(=O)c1cccs1 | 6.51 µM (active)
8 | Clc1ccc(/C=N/Nc2nnc(Cl)c3ccccc23)cc1 | 2.31 µM (active)
9 | COc1ccccc1NC(=O)c1ccc(Cl)c(S(=O)(=O)NCc2ccco2)c1 | 10.3 µM (active)
10 | CCOc1ncccc1C(=O)NNC(=O)c1ccc(NS(=O)(=O)c2cccs2)cc1 | 2.59 µM (active)
11 | COc1ccc(Cl)cc1NC(=O)CSc1c2c(nc3ccccc13)CCC2 | 18.4 µM (active)
12 | O=[N+]([O-])c1cc(-c2nc(-c3ccccc3)no2)ccc1NCc1cccnc1 | 2.31 µM (active)
13 | CCCNC(=O)c1ccc(S(=O)(=O)c2ccc(OC)cc2)c([N+](=O)[O-])c1 | 3.66 µM (active)
14 | O=C1c2ccccc2C(=O)c2c(Nc3ccc(CCO)cc3)ccc(O)c21 | 2.31 µM (active)
15 | S=c1[nH]nc(-c2ccco2)n1/N=C/c1ccc(Br)s1 | 2.31 µM (active)
16 | O=C1NC(=Nc2ccccc2)S/C1=C\C=C\c1ccco1 | 2.31 µM (active)
17 | CSc1nnc(-c2ccco2)c(-c2ccco2)n1 | 11.6 µM (active)
18 | Cc1csc(NC(=S)NC(=O)c2ccccc2)n1 | 11.6 µM (active)
19 | CNc1ccc(Br)cc(C(=O)/C=C/c2cccc(Cl)c2Cl)c1=O | 1.84 µM (active)
20 | Cc1cc(NC(=O)c2ccccc2)nc2c1c(=O)oc1ccccc12 | 1.46 µM (active)
21 | Clc1ccsc1-c1csc(-c2cccnc2)n1 | 2.06 µM (active)
22 | COC(=O)c1sccc1NC(=O)c1cccc(OC)c1 | 7.31 µM (active)
23 | FC(F)(F)c1cc(-c2ccco2)nc(-n2nnc3ccccc32)n1 | 2.59 µM (active)
24 | O=C(CN1CCS(=O)(=O)CC1)N/N=C/c1cccc(C(F)(F)F)c1 | 2.31 µM (active)
25 | COc1cc2c(cc1NC(=O)c1ccco1)CCCC2 | 3.26 µM (active)
26 | O=C(C=Cc1ccco1)c1ccc2ccccc2c1 | 2.59 µM (active)

Row | SMILES | Potency
27 | O=C(Nc1nnc(-c2ccccc2F)s1)Nc1ccccc1F | 1.84 µM (active)
28 | Clc1ccccc1C=NNc1ccccn1 | 2.31 µM (active)
29 | N#CC(=C1C=CC(=NO)C(Cl)=C1)c1ccccc1 | 5.17 µM (active)
30 | Brc1ccccc1C1N=C(c2ccccc2)NO1 (stereo unspecified) | 5.8 µM (active)
31 | CCc1cc2c(NCc3ccco3)ncnc2s1 | 3.66 µM (active)
32 | CC(C)Cc1cc(-c2ccco2)c(C#N)c(N)n1 | 1.3 µM (active)
33 | CS(=O)(=O)Cc1nc2ccccc2oc1=O | 20.6 µM (active)
34 | O=C(CCCCCCC(=O)Nc1ccccc1)NO | 2.31 µM (active)
35 | O=C(N=Nc1c(O)[nH]c2ccc(Br)cc12)c1ccco1 | 3.26 µM (active)
36 | CC1CN(c2sc(S(C)(=O)=O)nc2S(=O)(=O)c2ccc(Cl)cc2)CC(C)O1 (stereo unspecified) | 6.51 µM (active)
37 | Cc1cc(NC(=O)Nc2cc(Cl)sc2Cl)no1 | 4.11 µM (active)
38 | CS/C(=C\C(=O)c1ccco1)Nc1ccccc1Cl | 4.61 µM (active)
39 | Oc1ccccc1C1CC(c2cccs2)=NC(c2ccc(Cl)cc2)N1 (stereo unspecified) | 13 µM (active)
40 | CCN1C(=O)/C(=C\c2ccco2)C(C(=O)OC)=C1C | 3.26 µM (active)
41 | CC(C)(C)C(=O)/C=c1\[nH]c(=O)/c(=C\c2ccccc2F)s1 | 2.31 µM (active)
42 | CSC1=NC(C)(C)C=C(/C=C/c2ccc(Cl)cc2)N1 | 9.2 µM (active)
43 | Oc1ccc(NCc2cccc(OCc3ccc(F)cc3)c2)cc1 | inactive
44 | S=c1[nH]nc(-c2ccncc2)n1/N=C/C=C/c1ccco1 | 8.2 µM (active)
45 | O=C1Nc2ccccc2SC1=Cc1ccccc1 | 2.91 µM (active)
46 | CSc1nc(N)nc(SCC(=O)c2ccccc2)c1C#N | 7.31 µM (active)
47 | Fc1ccc(-c2nc3c4ccccc4ccn3c2Cc2ccccc2C(F)(F)F)cc1 | 7.31 µM (active)
48 | O=C(CSc1ncnc2c1oc1ccccc12)NCc1ccco1 | 13 µM (active)
49 | CSc1nc(Oc2ccc3ccccc3c2)c2sccc2n1 | 5.8 µM (active)
50 | CNc1ccc(-c2nc(-c3ccco3)no2)cc1[N+](=O)[O-] | 1.84 µM (active)
51 | CC(C)(C)SCCNC(=O)/C=C/c1cccc([N+](=O)[O-])c1 | inactive
52 | O=C(/C=C/c1ccccc1)Nc1ncn[nH]1 | 3.66 µM (active)

Row | SMILES | Potency
53 | O=C1C(=Cc2ccco2)CCCC1=Cc1ccco1 | 3.26 µM (active)
54 | COc1cc(C=C(c2nc3ccccc3s2)c2nc3ccccc3s2)ccc1O | 7.31 µM (active)
55 | Nc1ccccc1N1C(=O)c2cccc3cccc(c23)C1=O | 16.4 µM (active)
56 | COc1cc(C=C2Cc3ccccc3C2=O)cc(OC)c1OC | 9.2 µM (active)
57 | Nc1c(C(=O)C2CC2)sc2nc(-c3cccs3)cc(C(F)(F)F)c12 | 2.91 µM (active)
58 | O=C(C=Cc1ccccc1Cl)c1ccccc1 | 18.4 µM (active)
59 | O=C1Nc2ccccc2/C1=C/c1ccccc1Cl | 2.31 µM (active)
60 | NS(=O)(=O)c1ccc(Sc2nc3ccccc3s2)c([N+](=O)[O-])c1 | 16.4 µM (active)
61 | CCCc1cc(C(N)=O)c(NC(=O)c2ccco2)s1 | 4.61 µM (active)
62 | c1ccc(CNc2nc(NCc3ccco3)nc(N3CCOCC3)n2)cc1 | 5.17 µM (active)
63 | CCOc1ccc(Br)cc1-c1noc(-c2cccs2)n1 | 2.31 µM (active)
64 | CC(C)Nc1ccc(-c2nc(-c3ccco3)no2)cc1[N+](=O)[O-] | 2.31 µM (active)
65 | C(=N\Nc1nc2ccccc2[nH]1)/c1c[nH]c2ccccc12 | 16.4 µM (active)
66 | CNc1ccccc(C(=O)/C=C/c2ccccc2OC)c1=O | 20.6 µM (active)
67 | COc1ccc(Cl)cc1NC(=O)c1ccco1 | 4.61 µM (active)
68 | CCc1ccc(/C=C/c2c([N+](=O)[O-])c(=O)n(C)c(=O)n2C)cc1 | 11.6 µM (active)
69 | NC(=O)c1oc2ccccc2c1NC(=O)c1ccccc1 | 2.59 µM (active)
70 | c1ccc(C2=Nn3c(nnc3-c3ccco3)SC2)cc1 | 1.84 µM (active)
71 | NC(=O)c1nc(Nc2ccccc2)sc1NC(=O)c1ccccc1Br | 2.31 µM (active)
72 | CC1=NC(=O)C(N=Nc2cccc(O)c2)N1c1ccccc1 (stereo unspecified) | 7.31 µM (active)
73 | Cc1cc(C)c(C#N)c(SCC(=O)c2cccs2)n1 | 5.17 µM (active)
74 | C=C(C)CNC(=S)N/N=C(\C)c1ccc(Cl)s1 | 2.59 µM (active)
75 | c1ccc2nc3c(ccc4ccccc43)cc2c1 | 9.2 µM (active)
76 | O=c1cc(-c2ccccc2)nc2c(Cl)cc(Cl)cn12 | 3.66 µM (active)
77 | O=C(Nc1ccccc1F)c1ccc(-c2cccc([N+](=O)[O-])c2)o1 | 2.31 µM (active)
78 | O=C(Nc1ccc2c(c1)C(=O)NC2=O)c1cccc(C(F)(F)F)c1 | 2.06 µM (active)

Row | SMILES | Potency
79 | O=C(Nc1ccc2nsnc2c1)c1cccs1 | 6.51 µM (active)
80 | Cc1cccc(C)c1NC(=S)NC(=O)c1cccc(Cl)c1 | 3.26 µM (active)
81 | O=C(Nc1ncnc2sc3c(c12)CCC3)c1ccco1 | 0.291 µM (active)
82 | Cn1c(NCC2CCCCC2)nc2cc(-c3ccsc3)sc2c1=O | 2.31 µM (active)
83 | O=C(/C=C/c1ccco1)Nc1ccc(-c2nc3ccccc3[nH]2)cc1 | 1.3 µM (active)
84 | NC(=O)c1oc2ccccc2c1NC(=O)c1ccco1 | 2.31 µM (active)
85 | COc1c(Cl)cc(C(=O)NCc2ccco2)cc1Cl | 14.6 µM (active)
86 | Cc1csc2c(=O)sc(NC(=O)c3cccs3)nc12 | 4.11 µM (active)
87 | Cc1ccc(S(=O)(=O)c2nc(S(C)(=O)=O)sc2N2CCC(O)CC2)cc1 | 9.2 µM (active)
88 | Cc1cc(-c2sccc2C)nc(-n2cccc2)n1 | 5.8 µM (active)
89 | Oc1ccc(Cl)cc1/C=C/c1ccc2cccc(O)c2n1 | 4.61 µM (active)
90 | O=[N+]([O-])c1cc2c(cc1Br)-c1ccccc1C2 | 2.31 µM (active)
91 | COc1ccccc1CNC(=O)COC(=O)c1cc(-c2ccco2)nc2ccccc12 | 9.2 µM (active)
92 | CC1CCN(CC2C(=O)O[C@@H]3C[C@@]4(C)CCC[C@H](C)C4=C[C@H]23)CC(C)(C)C1 (stereo partly specified) | 5.8 µM (active)
93 | c1ccc(N2CC3CCc4ccccc4C3=N2)cc1 (stereo unspecified) | 5.8 µM (active)
94 | N=c1oc2ccccc2cc1-c1nc(-c2ccccc2)cs1 | 3.66 µM (active)
95 | CC(=O)Oc1ccc(-c2nc3c(C)cccc3c(=O)o2)cc1 | 9.2 µM (active)
96 | Cc1csc(NC(=O)c2cc(-c3ccco3)nc3ccccc23)n1 | 2.59 µM (active)
97 | COc1ccc([C@H]2Cc3cccc(O)c3C(=O)O2)cc1O | inactive
98 | COC(=O)c1ccc2nc(-c3ccco3)c(Cc3cccc(Cl)c3)n2c1 | 23.1 µM (active)
99 | Cc1cc(C)c(C#N)c(OCC(=O)c2ccc(Br)cc2)n1 | 4.61 µM (active)
100 | CC(C)C(=O)Nc1nnc(-c2ccco2)s1 | 5.8 µM (active)
101 | COc1cc(/C=N/Nc2ccccn2)cc(OC)c1O | 5.8 µM (active)
